Screens from PubChem.
A selection: hits, their analogues and other compounds. The true share with any hit is near 2.9%.
ATXN2 expr inh – ATXN2 expression inhibition; HEK-293 ATXN2-luciferase reporter, luminescence, 24 h; Potency, µM (doses to about 57 µM), hits mostly inhibitors; actives 0.72% (n = 360,000); note: nearly all actives have a fitted effect of over 55% in size
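qHTS (up to 57 uM final) was run with 24 h compound exposure of reporter cells at 37 °C. Each well was multiplexed: SteadyGlo luminescence measured ATXN2-luciferase expression after a fluorogenic Gly-Phe-AFC viability readout (25 uM final).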
Nrf2 block – inhibitors of Nrf2 signaling | A549 ARE-Fluc reporter, luciferase luminescence, 18-24 h | AID 504444 | Potency, µM (series often up to 46 µM), most hits filed as inhibitors | actives 2.1% (n = 360,000); note: nearly all actives have a fitted effect of over 60% in size
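A549 ARE_Fluc cells, 5000/well, 5% FBS OPTI-MEM; compounds in dose-response, 18-24 h at 37 °C/5% CO2; CellTiter-Fluor viability read (Ex 405/Em 525), then BugLite luciferase luminescence = Nrf2 activity.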
Nrf2 ARE act – activates Nrf2 signaling. AREc32 ARE-luciferase reporter (MCF7-derived line), luminescence, 24 h. Potency, µM (top dose mostly 46.1 µM), most hits filed as activators. actives 0.31% (n = 410,000). AID 624171; note: nearly all actives have a fitted effect of over 65% in size
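AREc32 cells carrying an ARE-driven firefly luciferase reporter were seeded at 1000 cells/well in OPTI-MEM with 5% FBS, then exposed to compound for 24 hr at 37 deg C. Luminescence was read with Steady-Glo after 30 min at RT.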
ATXN viability – reduces viability in counter-screen for ATXN expression inhibitors | S2 cells (HEK-293 line with an ATXN2-luciferase reporter) viability, CellTiter-Fluor protease fluorescence, 24 h | Potency, µM (titrated, usually from 56.7 µM), most hits filed as cytotoxic | actives 0.49% (n = 400,000) | AID 651635; note: nearly all actives have a fitted effect of over 40% in size
A549 tox – counter-screen for Nrf2 inhibitors: cytotoxicity in A549 cells; A549 ARE-Fluc cells, CellTiter-Fluor viability, 18-24 h; Potency, µM (series often up to 46 µM), actives largely listed as inhibitors; actives 0.16% (n = 390,000); AID 504648
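A549 ARE-Fluc cells in 5% FBS OPTI-MEM, 5000 cells/well, rested 2 h then exposed to compounds in concentration-response for 18-24 h at 37 °C. Viability by CellTiter-Fluor fluorescence (Ex 405/Em 525) after 30 min; luciferase luminescence (BugLite, 15 min, RT) read afterwards.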
Large screens that a line does not name were inactive. Calls come from the whole dose curve; as a rule, active = well fitted curve in the direction sought with a large enough effect; inconclusive = small, poorly fitted or top-dose-only effect, or another doubt; inactive = no such curve, though single readings can be large; an effect the other way counts as inactive or inconclusive.

CCCCCn1c(Sc2ncccn2)nc2c1c(=O)[nH]c(=O)n2C	ATXN viability inconclusive (no result: Nrf2 block)
COC(=O)C1=C(C)N(Cc2ccccc2)C(=S)N[C@H]1c1cccc(C(F)(F)F)c1	Nrf2 block 18µM, ATXN viability inconclusive
CCCCc1ccc(C(=O)Nc2ccc3nc(N(CC)CC)cc(C)c3c2)cc1	none
CN(C)C(=O)c1cccc(-c2cnc3c(NC=O)cc(-c4ccccc4N(C)C)cn23)c1	ATXN2 expr inh inconclusive (no result: Nrf2 block, A549 tox)
COc1ccccc1NC(=O)CN1C(=O)C(c2ccc(F)cc2)=NC12CCCCC2	Nrf2 block 16µM (no result: ATXN2 expr inh, ATXN viability)
CCc1nnc(NS(=O)(=O)c2ccc(Nc3ccc([N+](=O)[O-])c4nonc34)cc2)s1	A549 tox 23µM (no result: ATXN viability)
Cc1cc(C(=O)NC2CCCc3c2cnn3-c2cccc(C)c2C)no1 (configuration not stated)	Nrf2 block inconclusive
COC(=O)C(NC(=O)c1ccccc1Cl)(Nc1ncc(S(=O)(=O)c2ccc([N+](=O)[O-])cc2)s1)C(F)(F)F (configuration not stated)	Nrf2 block 20.6µM
Cc1ccc(NC(=O)CCCCCN2C(=O)[C@@H]3Cc4ccccc4CN3C2=O)c(Cl)c1	Nrf2 block 23.1µM
N/C(=N\OC(=O)c1cccc(Cl)c1)c1ccncc1	Nrf2 ARE act 11µM (no result: ATXN2 expr inh)
CC(C)Cn1c(-c2ccc(S(=O)(=O)N3CCCC3)cc2)csc1=Nc1ccccc1	Nrf2 block 16µM
Clc1ccc(C(Cn2ccnc2)OCc2ccc(Sc3ccccc3)cc2)c(Cl)c1 (configuration not stated)	ATXN2 expr inh inconclusive (no result: Nrf2 block, Nrf2 ARE act, A549 tox)
Cc1ccc(S(=O)(=O)c2cc3ccccc3oc2=O)cc1	Nrf2 ARE act 5.62µM (no result: ATXN viability)
Cc1nn(C)c(Cl)c1CN1CCOc2ccc(CN3CCC(Oc4cccnc4)CC3)cc2C1	none (no result: ATXN2 expr inh, Nrf2 block, Nrf2 ARE act, A549 tox)
Cc1ccc2nc(N3CCN(Cc4nnnn4C4CCCC4)CC3)c(C#N)cc2c1	Nrf2 block 23µM
Cc1ccc([N+](=O)[O-])cc1-c1[nH]c(-c2ccc(O)c(O)c2)nc1-c1ccccc1	Nrf2 block 20.6µM, A549 tox inconclusive
O=C(O)c1ccccc1SC1=NS(=O)(=O)c2ccccc21	none (no result: ATXN2 expr inh, Nrf2 ARE act, ATXN viability)
S=C(NC1CC2CCC1C2)N1CCN(c2cccc(Cl)c2)CC1 (configuration not stated)	Nrf2 block 16µM
COc1cccc(C(=O)NCc2cn3ccccc3n2)c1	Nrf2 block 23.1µM (no result: ATXN2 expr inh, ATXN viability)
COc1cc(=O)n2c(c1C(=O)N(C)Cc1nonc1C)CCN(C(=O)c1cc(C)cc(C)c1)CC2	none (no result: ATXN2 expr inh, Nrf2 block, Nrf2 ARE act, A549 tox)
COc1cc(SC#N)ccc1N=Cc1c(C)[nH]n(-c2ccc(C)c(C)c2)c1=O	ATXN2 expr inh 11µM, ATXN viability 13µM
CC(Sc1nn(-c2ccc(F)cc2)c(=S)s1)C(=O)c1c(N)n(C)c(=O)n(C)c1=O (configuration not stated)	Nrf2 block inconclusive
Cc1ccc(C(=O)N2C(=S)C(c3ccc(F)cc3)=NC23CCN(C)CC3)cc1	ATXN2 expr inh 22µM, Nrf2 block inconclusive, ATXN viability 25µM
COc1cccc(C2c3c(ncn(-c4cccc(C#N)c4)c3=N)Oc3ccc4ccccc4c32)c1 (configuration not stated)	Nrf2 block inconclusive (no result: ATXN2 expr inh, Nrf2 ARE act, ATXN viability)
CC(C)(C)C1CCc2c(sc(NC(=O)CSc3ncn[nH]3)c2C#N)C1 (configuration not stated)	ATXN2 expr inh inconclusive, Nrf2 block inconclusive, A549 tox inconclusive
Cc1cc(C)cc(N=Cc2ccc([N+](=O)[O-])s2)c1	ATXN2 expr inh inconclusive, Nrf2 ARE act inconclusive, ATXN viability inconclusive
COc1ccc(-c2noc(C3CCCN(C(=O)c4ccccc4)C3)n2)cc1 (configuration not stated)	Nrf2 block inconclusive
O=c1c2ccccc2sn1-c1nccs1	Nrf2 block inconclusive, ATXN viability inconclusive
C#CCOCCOCCOCCNc1nc(N2CCN(C(=O)CCCCCCCCCCNC(=O)[C@H](CO)n3cc(CCCSC)nn3)CC2)nc(N2CCN(C(=O)CCCCCCCCCCNC(=O)[C@H](CCCN=C(N)N)n3cc(C[C@@H](C)CC)nn3)CC2)n1	ATXN2 expr inh 11.2µM, Nrf2 block inconclusive, ATXN viability 11.2µM, A549 tox inconclusive
Cc1cc(NC(=O)Cc2ccccc2)c2ccccc2n1	Nrf2 block 9.2µM
CCc1ccc([C@@H]2CC=C(C(=O)O)[C@H](c3ccc(C(C)(C)C)cc3)N2S(=O)(=O)c2ccc(C)cc2)cc1	ATXN2 expr inh inconclusive, Nrf2 block 20.6µM, A549 tox inconclusive (no result: ATXN viability)
CCc1nn(CC(=O)NC(C)CCc2ccccc2)c(=O)c2cc3c(OC)cccc3n12 (configuration not stated)	Nrf2 block inconclusive
COc1cccc(CN(C)CC(=O)Nc2ccccc2C(=O)Nc2ccccc2)c1OC	Nrf2 block 23.1µM, ATXN viability inconclusive, A549 tox inconclusive
O=C(CN1C2=NCCN2c2ccccc21)c1ccc(Br)cc1	none (no result: Nrf2 block)
Cc1noc(C)c1S(=O)(=O)N1CCC(C(=O)N2CCN(c3ccccc3)CC2)CC1	none
Cc1ccc(NC(=O)CN(C)S(=O)(=O)c2cccc3nsnc23)cc1	none (no result: Nrf2 block)
Cc1ccc[n+](CC2OCc3ccccc3CO2)c1	Nrf2 block 7.31µM
O=C(Nc1ccc2cn[nH]c2c1)c1c(Cl)cccc1Cl	none
c1cc(C2CCN(Cc3nc(-c4ccc5c(c4)OCO5)no3)CC2)ccn1	Nrf2 block 16µM (no result: ATXN2 expr inh)
Oc1ccc(C2=Cc3ccc(O)cc3OC2)cc1	none (no result: Nrf2 block, Nrf2 ARE act, ATXN viability, A549 tox)
CCCc1ccc(-c2cc(C(=O)N/N=C/c3ccc([N+](=O)[O-])o3)c3ccccc3n2)cc1	Nrf2 block 10µM, ATXN viability inconclusive
O=C(NCc1ccc(F)c(F)c1)c1cccc2c(-c3cccnc3)coc12	ATXN viability inconclusive (no result: Nrf2 block, A549 tox)
O=C(Nc1nc2c(s1)CCCC2)c1ccc(Br)o1	Nrf2 block inconclusive, Nrf2 ARE act 13µM
CN(C)/C=N/C1=C(C#N)C(c2cccs2)c2ccc3ccccc3c2O1 (configuration not stated)	Nrf2 block inconclusive, Nrf2 ARE act 8.9µM, A549 tox inconclusive
Cc1ccc2onc(CC(=O)N3CCN(c4ccccc4F)CC3)c2c1	none
COc1ccc(-c2cc3ccccc3oc2=O)cc1NC(=O)c1ccc([N+](=O)[O-])o1	Nrf2 block inconclusive, Nrf2 ARE act 6.3µM, ATXN viability inconclusive
Cc1ccc(S(=O)(=O)N2CC3(O)CN(C(=O)OC(C)C)N(C(=O)OC(C)C)CC3(OC(=O)NCc3ccccc3F)C2)cc1 (configuration not stated)	ATXN viability 22µM (no result: Nrf2 block, A549 tox)
CC1CC1C(=O)Nc1nc(-c2ccc(Cl)s2)cs1 (configuration not stated)	Nrf2 block 23.1µM
COc1ccccc1NC(=O)CN1C(=O)C(C)(C)c2ccccc21	none (no result: Nrf2 block)
CN(Cc1ccccc1)c1ncnc2sccc12	ATXN2 expr inh inconclusive, Nrf2 block 16.4µM
COc1ccc(S(=O)(=O)c2cc3cc(C(C)(C)C)cc(O)c3oc2=O)cc1	ATXN2 expr inh inconclusive, Nrf2 block inconclusive, Nrf2 ARE act 15.8µM, ATXN viability inconclusive
COc1ccc(CNC(=O)c2cnc3ccc(C)cn3c2=O)cc1	none
O=S(=O)(c1ccsc1)N1CCN(c2nc(-c3cccs3)nc3ccccc23)CC1	none (no result: ATXN2 expr inh, Nrf2 ARE act, ATXN viability)
CC1CCC(NC(=O)c2ccc(CS(=O)(=O)c3ccc(Cl)cc3)o2)CC1 (configuration not stated)	none (no result: ATXN2 expr inh, Nrf2 block, ATXN viability)
